Experimental data published in PubChem BioAssay AID1159580 (chemical genetic matrix, 2015).
Out of some 5,500 compounds screened, about 2,000 (36%) were called active. Another 18% or so got no clear call; they are omitted. Cut-off read from the data, not from the text of the source: active = normalized growth mostly below about 0.91 (no sharp cut-off); inconclusive = no clear call, values can overlap the other calls; inactive = mostly above about 0.92. The list shows a part of the results.

Test: chemical genetic growth profiling, strain panel (AID 1159580);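 note: tested at 20 µM; growth read once vehicle control cultures reached saturation at 30 °C; 1 = growth at the plate median or of vehicle wells; lower values mean less growth of the strain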
Details: growth OD

Measured: normalized growth

NS(=O)(=O)c1ccc(-n2ncc3ccccc3c2=O)cc1
inactive: S. cerevisiae deletion strains, locus YAL013W, strain DEP1, active compounds read low 1.02 | S. cerevisiae deletion strains, locus YBR229C, strain ROT2, active compounds read low 1.01 | S. cerevisiae deletion strains, locus YCL061C, strain MRC1, active compounds read low 1.01 | S. cerevisiae deletion strains, locus YDL101C, strain DUN1, active compounds read low 1.04 | S. cerevisiae deletion strains, locus YDL134C, strain PPH21, active compounds read low 1.02 | S. cerevisiae deletion strains, locus YDR150W, strain NUM1, active compounds read low 0.989 | S. cerevisiae deletion strains, locus YEL061C, strain CIN8, active compounds read low 0.987 | S. cerevisiae deletion strains, locus YGR078C, strain PAC10, active compounds read low 1.02 | S. cerevisiae deletion strains, locus YHR030C, strain SLT2, active compounds read low 1.05 | S. cerevisiae deletion strains, locus YHR087W, strain rtc3, active compounds read low 1 | S. cerevisiae deletion strains, locus YJR043C, strain POL32, active compounds read low 1.01 | S. cerevisiae deletion strains, locus YJR075W, strain HOC1, active compounds read low 1.02 | S. cerevisiae deletion strains, locus YKL190W, strain CNB1, active compounds read low 1 | S. cerevisiae deletion strains, locus YLR039C, strain RIC1, active compounds read low 1.01 | S. cerevisiae deletion strains, locus YLR058C, strain SHM2 (second series), active compounds read low 0.994 | S. cerevisiae deletion strains, locus YLR085C, strain ARP6, active compounds read low 0.984 | S. cerevisiae deletion strains, locus YLR262C, strain YPT6, active compounds read low 1.06 | S. cerevisiae deletion strains, locus YML094W, strain GIM5, active compounds read low 0.986 | S. cerevisiae deletion strains, locus YMR219W, strain ESC1, active compounds read low 1 | S. cerevisiae deletion strains, locus YMR263W, strain SAP30, active compounds read low 1.01 | S. cerevisiae deletion strains, locus YMR307W, strain GAS1, active compounds read low 0.981 | S. cerevisiae deletion strains, locus YNL153C, strain GIM3, active compounds read low 0.996 | S. cerevisiae deletion strains, locus YNL298W, strain CLA4 (second series), active compounds read low 1.01 | S. cerevisiae deletion strains, locus YNL322C, strain KRE1, active compounds read low 1.01 | S. cerevisiae deletion strains, locus YNR030W, strain Alg12, active compounds read low 1.01 | S. cerevisiae deletion strains, locus YPL055C, strain LGE1, active compounds read low 1.02 | S. cerevisiae deletion strains, locus YPL241C, strain CIN2, active compounds read low 1.03 | S. cerevisiae deletion strains, locus YPR135W, strain CTF4, active compounds read low 1.06 | S. cerevisiae strains, strain wild type, active compounds read low 1.01
